# GluA2 TARP mod: modulators of GluA2-stargazin AMPA receptor complexes, primary screen, cell-based, membrane potential dye; Voltage-dependent calcium channel gamma-2 subunit (Mus musculus) + Glutamate receptor 2 …; HEK293 GluA2+stargazin, membrane potential dye (FDSS), glutamate EC50; hits were called plate by plate, in both directions; calls only at 30 µM; actives 3.5% (n = 40,000);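 active = any of four per-well response measures lying three or more SD from its plate-wide compound average, in either direction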
# Target sequence (O88602 whole entry, looked up): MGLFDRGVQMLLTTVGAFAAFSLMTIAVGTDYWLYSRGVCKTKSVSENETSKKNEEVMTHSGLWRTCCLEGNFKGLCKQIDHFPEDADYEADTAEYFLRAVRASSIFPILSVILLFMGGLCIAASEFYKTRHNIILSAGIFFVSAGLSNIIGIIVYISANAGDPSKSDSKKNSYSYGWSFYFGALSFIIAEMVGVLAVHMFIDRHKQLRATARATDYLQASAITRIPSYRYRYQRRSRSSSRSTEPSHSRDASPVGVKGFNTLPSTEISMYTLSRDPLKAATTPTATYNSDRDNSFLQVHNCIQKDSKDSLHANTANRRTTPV
# Target sequence (P19491 whole entry, looked up): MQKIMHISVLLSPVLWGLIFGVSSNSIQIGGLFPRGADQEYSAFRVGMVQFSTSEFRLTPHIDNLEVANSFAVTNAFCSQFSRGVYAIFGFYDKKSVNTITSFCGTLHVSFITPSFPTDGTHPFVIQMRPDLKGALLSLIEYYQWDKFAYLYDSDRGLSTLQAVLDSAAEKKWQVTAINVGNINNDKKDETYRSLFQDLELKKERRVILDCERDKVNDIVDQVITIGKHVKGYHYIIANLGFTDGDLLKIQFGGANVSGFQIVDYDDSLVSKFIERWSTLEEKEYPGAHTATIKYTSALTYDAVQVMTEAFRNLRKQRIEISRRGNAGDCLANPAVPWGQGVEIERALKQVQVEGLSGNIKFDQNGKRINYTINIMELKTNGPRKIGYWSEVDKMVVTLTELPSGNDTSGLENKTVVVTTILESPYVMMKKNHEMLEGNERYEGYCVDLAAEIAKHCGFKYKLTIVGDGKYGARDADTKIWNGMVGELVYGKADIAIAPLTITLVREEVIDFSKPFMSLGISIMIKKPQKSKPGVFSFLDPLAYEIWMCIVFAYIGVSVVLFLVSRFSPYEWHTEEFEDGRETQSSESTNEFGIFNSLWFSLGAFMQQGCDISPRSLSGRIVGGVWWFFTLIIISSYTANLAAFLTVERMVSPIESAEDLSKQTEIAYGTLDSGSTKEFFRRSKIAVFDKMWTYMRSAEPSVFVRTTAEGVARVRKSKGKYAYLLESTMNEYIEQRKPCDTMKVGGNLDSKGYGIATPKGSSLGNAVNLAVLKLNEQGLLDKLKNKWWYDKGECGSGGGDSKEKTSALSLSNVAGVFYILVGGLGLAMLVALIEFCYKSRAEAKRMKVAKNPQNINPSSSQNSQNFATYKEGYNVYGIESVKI
# GIRK2 act: activators of NPY4-receptor-primed GIRK2 channels, summary, cell-based, HEK293, thallium flux | G protein-activated inward rectifier potassium channel 2 (Homo sapiens), P48051 | HEK293 GIRK2/NPY4 cells, thallium flux fluorescence | activation (% efficacy), % for hits at 37.5 µM | 34,000 tested, under 10 active | AID 1259324, 2017;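 active = primary screen hit, no activity in plain HEK293 cells, and in GIRK2-only cells above 5% efficacy rising with concentration; inactive = the rest, including fluorescent compounds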;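 also: efficacy is normalized control-subtracted fluorescence 15 s after thallium addition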
# An asterisk follows results filed as active; i = inactive; . = not tested or not shown; + = active, no number; ! = not confirmed by another sample; [ ] = remark or other dose. The sample as a whole holds a higher share of hits than the screen did.
SMILES,GluA2 TARP mod,GIRK2 act
Cc1cc(NC(=O)C(=O)NCc2nc(-c3ccccc3)no2)no1,.,i
O=C(COc1ccccc1)NCCCn1nc(-c2ccc(Cl)cc2)ccc1=O,i,i
O=C(/C=C/c1ccccc1Cl)Nc1ccc2c(c1)C(=O)N1CCCCC1CCO2 (configuration not stated),i,i
COc1ccc2c(=O)c(Oc3ccc(C(=O)Nc4ccccc4C)cc3)coc2c1,i,i
CC1CCN(CC(O)COCCOc2ccc(Cl)cc2)CC1 (configuration not stated),+,.
CCOC(=O)COc1ccc2c(c1)O/C(=C\c1cc(OC)ccc1OC)C2=O,i,.
Cc1cc(C)c(S(=O)(=O)N2CCCC(C(=O)O)C2)c(C)c1 (configuration not stated),i,i
Cc1nnc2ccc(N3CCN(S(=O)(=O)c4ccccc4C(F)(F)F)CC3)nn12,i,i
CC(C)(C)c1cc(NC(=O)C2COCC(=O)N2Cc2ccccc2)on1 (configuration not stated),+,i
COCCn1c(=O)c2c(nc3n(-c4cc(C)cc(C)c4)c(-c4ccccc4)cn23)n(C)c1=O,i,.
Cc1nnsc1C(=O)Nc1ccc2c(c1)CC(=O)N2C,+,i
CC(C)(C)n1nc2c(c1NC(=O)C(=O)NCCc1ccccc1)CSC2,i,i
COc1ccc(C(=O)NCC(c2ccc(F)cc2)N2CCOCC2)cc1 (configuration not stated),i,.
COc1cccc2sc(N(CCN(C)C)C(=O)c3cc(C)nn3C)nc12,+,i
O=C(CCCCn1c(=O)[nH]c2ccccc2c1=O)NC1CCCCC1,i,i
C=CCn1c(SCC(=O)N2CCCCCC2)nc2sc3c(c2c1=O)CCCCC3,i,i
COc1ccc(CCS(=O)(=O)NCC(O)c2ccc(C(F)(F)F)cc2)cc1 (configuration not stated),+,i
COc1ccc(NC(=O)C(=O)NCC(c2cccs2)N(C)C)c(OC)c1 (configuration not stated),i,i
CCOC(=O)c1c(NC(=O)c2ccc(S(=O)(=O)N(C)C3CC3)cc2)sc2c1CCN(CC)C2,+,i
O=C(Nc1cccc(-c2cnc3n2CCC3)c1)c1ccc2nc[nH]c2c1,+,i
CC(C)(C)n1ncc2c(=O)n(NC(=O)/C=C/c3ccccc3)cnc21,+,i
O=C(NCc1ccccn1)c1csc(Nc2cccc(Cl)c2)n1,.,i
Cc1ccc(S(=O)(=O)NCc2cccnc2)c(C)c1N(C)S(=O)(=O)c1ccc(Cl)cc1,+,i
COc1ccc(NC(=O)COC(=O)c2cc(C(C)=O)n3ccccc23)cc1Cl,i,.
Cc1oc2cc(OCC(=O)OCc3ccccc3)ccc2c(=O)c1-c1ccccc1,+,.
SMILES,GluA2 TARP mod,GIRK2 act
Cc1cc(C(=O)Nc2cccc3c2C(=O)NC3=O)on1,+,i
COc1ccc(-c2nnc3ccc(OCCNC(=O)Nc4ccccc4C)nn23)cc1OC,+,i
COc1ccc(N2CC(NC(=O)c3ccccc3C(F)(F)F)CC2=O)cc1 (configuration not stated),+,.
Cc1cc(-c2nnc(NC(=O)c3ccc(S(=O)(=O)N4CCCCC4)cc3)o2)nn1C,+,i
COc1ccc(OC)c(-c2csc(NC(=O)c3ccc(SC(C)C)cc3)n2)c1,i,i
CN1CC(c2nc3ccccc3n2CCCc2ccccc2)CC1=O (configuration not stated),i,.
Cc1ccccc1-c1ccc(N2CCC(C(=O)Nc3ccc4c(c3)OCO4)CC2)nn1,i,i
COc1ccc(S(=O)(=O)NCC(O)c2ccc(C(F)(F)F)cc2)c(C)c1 (configuration not stated),+,i
CCOc1cn(-c2ccc(F)cc2)nc1C(=O)N1CCCCC1,i,i
O=C(Nc1ccc(OC(F)(F)F)cc1)c1ccc(S(=O)(=O)NCc2cccs2)o1,+,i
CCCS(=O)(=O)N1CCCc2cc(NS(=O)(=O)c3cc(C)ccc3OC)ccc21,+,.
Cc1cc(NC(=O)C(=O)NCC2(c3cccs3)CCCC2)c2ccccc2n1,.,6.0%*[75 µM]
Cc1ccc(C)c(CN2C(=O)N(c3cc(C)ccc3C)C3CS(=O)(=O)CC32)c1 (configuration not stated),+,.
COc1cc(C)ccc1OCC(=O)N1CCN(c2ccc3nncn3n2)CC1,i,i
CCS(=O)(=O)N1CCCc2cc(NS(=O)(=O)c3cc(C)ccc3OC)ccc21,i,.
O=C(NCCc1ccccc1)C(=O)c1cn(CC(=O)N2CCOCC2)c2ccccc12,+,.
CC(=O)N1CCc2ccc(NC(=O)c3ccc(F)c(F)c3)cc21,i,i
Cc1nc(NCC2CCCO2)nc(Nc2ccc(F)cc2)c1[N+](=O)[O-] (configuration not stated),i,i
Cc1cc2nc(NC(=O)c3ccc(S(=O)(=O)C(C)C)cc3)sc2cc1C,i,i
O=C(Nc1nnc(Cc2cccs2)o1)c1ccc2c(c1)OCO2,.,i
Cc1ccc(C)c(S(=O)(=O)N2CC(c3nc(C)no3)C2)c1,i,i
CCC1CCCCN1S(=O)(=O)c1cc(C)c(Br)cc1C (configuration not stated),i,.
COc1ccc(Cl)cc1NC(=O)C(=O)NCCn1ccnc1C,.,i
Cc1ccccc1-c1ccc(N2CCC(C(=O)NCc3ccco3)CC2)nn1,+,i
CCOc1ccc(-n2nnnc2CN2CCN(C(=O)c3ccc(Cl)cc3)CC2)cc1,i,i
SMILES,GluA2 TARP mod,GIRK2 act
CCc1ccc(NC(=O)CN(c2ccc(C)cc2)S(=O)(=O)c2ccsc2C(=O)OC)cc1,i,.
O=C(Nc1nc2c(s1)CSc1ccccc1-2)c1cc2ccccc2o1,+,.
CCc1ccc(-c2cc3c(=O)n(Cc4nc(-c5cccc(C(F)(F)F)c5)no4)ccn3n2)cc1,+,i
COc1ccc(-c2noc(CSc3nc(C)c(CCO)c(=O)[nH]3)n2)cc1,i,.
Cc1nc2c(sc3cccc(F)c32)c(=O)n1CC(=O)NC1CCCCC1,.,i
O=C(CN1CCN(C2c3ccccc3-c3ccccc32)CC1)Nc1cccc(F)c1,i,.
CCOC(=O)Cc1csc(NC(=O)c2ccc(=O)n(Cc3c(F)cccc3Cl)c2)n1,i,i
Cc1ccc(S(=O)(=O)N2CCCCC2CC(=O)NC2CCCCC2)cc1 (configuration not stated),i,.
Cn1c(=O)[nH]c(=O)c2c1nc(N1CCOCC1)n2CCCn1c(N2CCOCC2)nc2c1c(=O)[nH]c(=O)n2C,i,.
COc1ccc(C(=S)N2CCN(C(=S)c3ccc4c(c3)OCO4)CC2)cc1,i,.
CCOc1ccc(OCC(=O)Nc2cc(C(=O)N3CCOCC3)cn(C)c2=O)cc1,i,.
COC(=O)N1CCC(CNC(=O)CCc2ccccc2)CC1,+,i
